Some compounds were tested as several samples or in several runs, with calls that do not always agree. Active and inactive are the calls of the source. Rule for the calls: active = hit-call score of the fitted dose curve at least 0.9, where 1 is the maximum; inactive = score below 0.9.
These compounds were tested against CCAAT/enhancer-binding protein beta (Homo sapiens) (UniProt P17676) (assay: ATG_C_EBP_CIS: Attagene CIS-FACTORIAL HepG2 Assay for human CCAAT/Enhancer Binding Protein (C/EBP) beta (AID 2282927)). Details: HepG2 Attagene cis-factorial transcription factor reporter; actives raise or lower the signal.
Protocol: ATG_CIS is a cell-based, multiplexed-readout assay that uses HepG2, a human liver cell line, with measurements taken at 24 hours after chemical dosing in a 24-well plate.ATG_C_EBP_CIS is one of 52 assay component(s) measured or calculated from the ATG_CIS assay. It is designed to make measurements of mRNA induction, a form of inducible reporter, as detected with fluorescence intensity signals by Reverse transcription polymerase chain reaction (RT-PCR) and Capillary electrophoresis technology.Data from the assay component ATG_C_EBP_CIS was analyzed into 1 assay endpoint. This assay endpoint, ATG_C_EBP_CIS, was analyzed with bidirectional fitting relative to DMSO as the negative control and baseline of activity. Using a type of inducible reporter, measures of mRNA for gain or loss-of-signal activity can be used to understand the reporter gene at the transcription factor-level as they relate to the gene CEBPB. Furthermore, this assay endpoint can be referred to as a primary readout, because this assay has produced multiple assay endpoints where this one serves a reporter gene function. To generalize the intended target to other relatable targets, this assay endpoint is annotated to the dna binding intended target family, where the subfamily is basic leucine zipper.
Human liver HepG2 cells are transiently transfected with multiple reporter transcription units (MRTUs) in 6-well plates using FuGene 6 reagent (Roche; 3 ml FuGene/1 mg DNA). The MRTU constructs are regulated by a cis-regulating element (promoter). […] A major difference between the CIS and TRANS system is that in CIS activities of endogenous TFs are measured, whereas the TRANS assay evaluates changes in activities of exogenous, chimeric NR-Gal4 proteins. […] At the end of 24 hour incubation, total RNA was isolated using TriZol reagent (Invitrogen). The isolated RNA is then reverse-transcribed using oligo(dT) primer and Mo-MLV reverse transcriptase (Invitrogen) with DNAse I (Ambion) treatment for 30 min. The one-tenth of the produced cDNA was amplified by PCR using Taq DNA polymerase (Invitrogen) and two reporter sequence-specific primers. The PCR products were fluorescently labeled by primer extension with 6-arboxyfluorescein (6-FAM) 5'-labeled reporter sequence-specific primer (2 min at 95 C, 20 s at 68 C and 10 min at 72 C) and these products were digested with 5U of HpaI (New England Biolabs) for 2h at 37 C. The fragments were purified using Qiaquick PCR columns (Qiagen), analyzed on an ABI 3130xL genetic analyzer (Applied Biosystems) with peak positions identified by using a set of X-rhodamine (ROX)-labeled MapMarker1000 molecular weight standards (BioVentures). The raw capillary electrophoresis data was processed using Attagraph software (Attagene).

CCAAT/enhancer-binding protein beta (Homo sapiens), sequence (P17676 whole entry, looked up): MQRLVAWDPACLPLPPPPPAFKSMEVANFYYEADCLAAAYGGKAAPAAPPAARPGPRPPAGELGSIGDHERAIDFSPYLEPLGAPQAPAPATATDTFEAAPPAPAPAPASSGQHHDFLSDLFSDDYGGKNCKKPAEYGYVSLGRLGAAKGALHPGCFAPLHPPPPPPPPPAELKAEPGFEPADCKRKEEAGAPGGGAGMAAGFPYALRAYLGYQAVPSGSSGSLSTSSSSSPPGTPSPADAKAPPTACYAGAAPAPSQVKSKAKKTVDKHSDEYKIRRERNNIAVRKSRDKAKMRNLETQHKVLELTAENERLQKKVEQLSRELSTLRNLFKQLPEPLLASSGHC

Structure (SMILES)	outcome	AC50
CC(C)(C)C1CCCCC1O (stereo not given)	inactive	–
NC(=NCCCCCCN=C(N)/N=C(\N)Nc1ccc(Cl)cc1)/N=C(\N)Nc1ccc(Cl)cc1	inactive	24.6 µM (active)
CS(=O)(=O)c1ccc([C@@H](CC2CCCC2)C(=O)Nc2cnccn2)cc1Cl	inactive	–
COC(=O)CC(C(C)=O)C(=O)OC (stereo not given)	inactive	–
c1cc[nH]c1	inactive	–
C=CC(=C)CC/C=C(\C)CCC=C(C)C	inactive	–
C=Cc1ccc(O)c(OC)c1	inactive	–
c1cc2cccc3c4cccc5cccc(c(c1)c23)c54	inactive	–
NS(=O)(=O)O	inactive	–
CCCCCCCCC1CCC(=O)O1 (stereo not given)	inactive	–
Cc1cc(Cc2cc(C)cc(C(C)(C)C)c2O)c(O)c(C(C)(C)C)c1	–	31.8 µM (active)
CCCCCCCCCCCC[N+](C)(C)Cc1ccccc1	inactive	18 µM (active)
CC(C)[C@@H]1CC[C@@H](C)C[C@H]1O	inactive	–
COC(O)c1ccccc1 (stereo not given)	inactive	–
CC(C)(C)c1ccc(CCC=O)cc1	inactive	–
CC1CCC(CO)CC1 (stereo not given)	inactive	–
CCCCCCCCCCCCCCCCCC[N+](C)(C)Cc1ccccc1	–	75.8 µM (active)
CCCCCCOC(=O)c1ccc(O)cc1	inactive	–

Structure (SMILES)	outcome	AC50
O=C1Cc2ccccc2N1c1c(Cl)cccc1Cl	inactive	–
CCCCCCCCCCCC[N+](C)(C)CCCCCCCCCCCC	–	16.4 µM (active)
COc1ccccc1NC(=O)c1cc2ccccc2cc1O	inactive	–
O=CC(F)(F)C(F)(F)C(F)(F)C(F)F	inactive	–
Cc1ccc2ccc3ccc(C)cc3c2c1	inactive	–
COC1=CC(=O)C[C@@H](C)[C@]12Oc1c(Cl)c(OC)cc(OC)c1C2=O	inactive	–
O=S(=O)(O)c1ccc2cc(O)ccc2c1	inactive	–
CCCCCCCC(OC)OC	inactive	–
O=C(CC(=O)C(F)(F)C(F)(F)C(F)(F)F)c1cccs1	inactive	66 µM (active)
N=C(N)c1ccc(OCCCCCOc2ccc(C(=N)N)cc2)cc1	inactive	–
CCC(C)c1ccccc1O (stereo not given)	inactive	–
CC1=NN(c2ccccc2)C(=O)C1	inactive	–
C=C(c1ccc(C(=O)O)cc1)c1cc2c(cc1C)C(C)(C)CCC2(C)C	inactive	0.0309 µM (active)
CCC1CO1 (stereo not given)	inactive	–
CCCCCCCCCCCCCCCC(=O)OC	inactive	–
NC(C(F)(F)F)C(F)(F)F	inactive	–
CCOCCOCC	inactive	–
CC(C)(O)C(=O)c1ccccc1	inactive	–
